A short description of this experiment: HEK293T cytotoxicity, dose response, cytotoxicity control for miR-122 modulator project, cell-based, inhibitor set, cherry-pick, set 2 (AID 720697).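 Note: 0% = median of neutral control wells and -100% = MG132 positive control wells.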

Entries with a potency or affinity are not part of this list. Results filed as inconclusive are left out. Unmarked numbers belong to inactive results. Active and inactive are the calls of the source.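 Rule for the calls: active = signal loss with fitted half-maximal concentration at or below twice the top valid tested dose in every test run; inconclusive = runs disagree, flat 30 to 70% signal loss, or poor fit; inactive = all runs flat, opposite direction, or potency beyond limit.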

The source of these data is PubChem BioAssay AID720697 (Broad Institute, 2013).

Regarding `CNC(=O)C[C@@H]1CC[C@@H]2[C@H](COc3ccc(NC(=O)c4cccc(OC)c4)cc3C(=O)N2C)O1`, the outcome was inactive.

`CCCNC(=O)C[C@H]1CC[C@@H]2[C@H](COc3ccc(NS(=O)(=O)c4ccccc4C)cc3C(=O)N2C)O1`: the compound was classed as inactive. On the same count and under the same terms, the value for `C[C@@H]1CN([C@@H](C)CO)S(=O)(=O)c2ccc(C#CC3CC3)cc2O[C@@H]1CN(C)C(=O)c1cccc(F)c1` was “inactive”; that for `O=CN1CCN(C(=O)c2ccccc2F)CC1` was “inactive”; that for `O=C(c1cccc(F)c1)N1C[C@@H]2[C@H](c3ccccc31)[C@H](CO)N2C(=O)Cc1ccccc1` was “inactive”. Take `CCCNC(=O)N1[C@H](CNC(=O)c2ccc(F)cc2)[C@H](c2ccccc2)[C@@H]1CO`: the call was inactive. With `CCCNC(=O)C[C@@H]1CC[C@H]2[C@H](COc3ccc(NC(=O)c4ccc(C(F)(F)F)cc4)cc3C(=O)N2C)O1`, the compound was classed as inactive. For the compound `COCC(=O)Nc1ccc2c(c1)C(=O)N(C)[C@H]1CC[C@@H](CC(=O)NCCCN(C)C)O[C@H]1CO2`, the compound was called inactive. In the case of `CCN(CC)CCNC(=O)c1ccc(NC(=O)c2cn(-c3ccc(F)cc3)nc2-c2cccc(OC)c2)cc1`, the activity change, negative = cytotoxicity was -17.7% [at 6 µM]. Regarding `CCCNC(=O)C[C@@H]1CC[C@@H]2[C@@H](COc3ccc(NS(=O)(=O)c4ccccc4C)cc3C(=O)N2C)O1`, the compound was called inactive. `CCN(C[C@@H]1[C@@H](c2ccccc2)[C@H](CO)N1C(C)=O)C(=O)NC(C)C`: the call was inactive. In the case of `CC(=O)N1[C@H](CN(C(=O)c2ccc(F)cc2)C(C)C)[C@@H](c2ccccc2)[C@@H]1CO`, the call was inactive.
